Test results as given in PubChem BioAssay (Tox21).
Results filed as inconclusive are left out. Entries that show only a call come without a potency. Active and inactive are the calls of the source. Calls follow the shape of the dose curve; as a rule, active = well fitted cell-killing curve with a large enough effect in the repeat runs; inconclusive = weak or mixed curves, or effect the other way; inactive = flat fitted curve, though single readings scatter.

assay: qHTS assay to identify small molecule antagonists of the estrogen receptor alpha (ER-alpha) signaling pathway using the BG1 cell line - cell viability counter screen (AID 743081); details: BG1Luc4E2 viability, CellTiter-Fluor, 22 h; series mostly up to 70.3 µM;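 also: compound given together with 17beta-estradiol as the ER stimulus; nearly all actives have a fitted effect of over 45% in size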
Potency is read from the fitted curve at half-maximal effect.

Row | SMILES | Potency
1 | CC(=O)[C@@]1(O)CC[C@H]2[C@@H]3C=C(Cl)C4=CC(=O)[C@@H]5C[C@@H]5[C@]4(C)[C@H]3CC[C@@]21C | inactive
2 | COC(=O)[C@@H](N)CS | inactive
3 | CCCCCCCCCCCCCCCCCC(=O)OCCO | inactive
4 | C=C1c2c(Cl)ccc(O)c2C(O)=C2C(=O)[C@]3(O)C(O)=C(C(N)=O)C(=O)[C@@H](N(C)C)[C@@H]3[C@@H](O)[C@H]12 | inactive
5 | NC(=S)N=Nc1ccc(NN=C(N)N)cc1 | 26.6 µM (active)
6 | O=c1oc2cc(O)ccc2s1 | inactive
7 | Nc1nc2[nH]cc(CCc3ccc(C(=O)N[C@@H](CCC(=O)O)C(=O)O)cc3)c2c(=O)[nH]1 | inactive
8 | CCN(CC)CCOC(=O)c1cccnc1 | inactive
9 | C[N+](C)(CCCCCC[N+](C)(C)C1c2ccccc2-c2ccccc21)C1c2ccccc2-c2ccccc21 | inactive
10 | O=C1NCCN1c1ncc([N+](=O)[O-])s1 | inactive
11 | CCCCCCCCCCCCCCCC(=O)OC[C@@H](COP(=O)([O-])OCC[N+](C)(C)C)OC(=O)CCCCCCCCCCCCCCC | inactive
12 | C=CCCCCCCCCC(=O)OC | inactive
13 | Cc1c(O)cc2c(c1C)O[C@](C)(CCC[C@H](C)CCC[C@H](C)CCCC(C)C)CC2 | inactive
14 | c1ccc2c(CCC3CCNCC3)c[nH]c2c1 | inactive
15 | CC(=O)N(CC(C)C(=O)O)c1c(I)cc(I)c(N)c1I (configuration not stated) | inactive
16 | COc1cc(S(C)=O)ccc1-c1nc2ncccc2[nH]1 (configuration not stated) | inactive
17 | CC(=O)N[C@@H](CC(=O)N[C@@H](CCC(=O)O)C(=O)O)C(=O)O | inactive
